This is a sample that favours compounds with a hit; in the whole collection about 0.49% have one here.
EPAC1 agonist: agonists of human EPAC1. O95398. EPAC1 agonist qHTS, biochemical assay; response scale: 100% = response to 6.5 mM cAMP. Potency, µM (titrated, usually from 154 µM), inactives show top-dose activation, most hits filed as activators. hit rate 0.073% among 360,000; also: nearly all actives have a fitted effect of over 60% in size
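Read-out is the fluorescence drop as BODIPY-GDP leaves Rap1B (480 nm excitation, 540 nm emission), recorded every 5 minutes over 30 minutes. Reactions held 100 nM EPAC1, 250 nM Rap1B–BODIPY-GDP and 50 uM GDP, with 6.5 mM cAMP setting full activation.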
USP1-UAF1 inh: USP1/UAF1 (human) deubiquitinase inhibition; O94782; recombinant USP1/UAF1, Ub-Rhodamine cleavage fluorescence; Potency, µM (series often up to 57.1 µM), for the others: at the highest dose activity change, negative = inhibition, usual class: inhibitors; hit rate 0.23% among 390,000; also: % is scaled to controls: 0 for no effect and ±100 for the full control effect; nearly all actives have a fitted effect of over 60% in size
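High-throughput fluorogenic screen: 1nM USP1/UAF1 complex, Ub-Rho substrate 150nM final, 50mM HEPES pH 7.8 with 0.5mM EDTA, 0.1 mg/ml BSA, 1mM TCEP and 0.01% Tween-20.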
EPAC1 antag: blocks human EPAC1 exchange factor; O95398; AID 720709; hit rate 0.14% among 360,000; Potency, µM (doses to about 115 µM), for inactives: at the highest dose activity change, negative = inhibition, hits mostly inhibitors; EPAC1 GEF assay, Rap1b-BODIPY-GDP exchange fluorescence;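 also: plate controls were vehicle for no effect and positive control for full effect; nearly all actives have a fitted effect of over 50% in size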
EPAC2 antag: EPAC2 (human) antagonism; EPAC2 GEF exchange of Rap1B-BODIPY-GDP, fluorescence; Potency, µM (top dose mostly 114 µM), for the others: top-dose activity, negative = inhibition, usual class: inhibitors; AID 720708; Q8WZA2; hit rate 0.18% among 360,000; also: % is scaled to controls: 0 for no effect and ±100 for the full control effect; nearly all actives have a fitted effect of over 45% in size
Target sequence (Q8WZA2 whole entry, looked up): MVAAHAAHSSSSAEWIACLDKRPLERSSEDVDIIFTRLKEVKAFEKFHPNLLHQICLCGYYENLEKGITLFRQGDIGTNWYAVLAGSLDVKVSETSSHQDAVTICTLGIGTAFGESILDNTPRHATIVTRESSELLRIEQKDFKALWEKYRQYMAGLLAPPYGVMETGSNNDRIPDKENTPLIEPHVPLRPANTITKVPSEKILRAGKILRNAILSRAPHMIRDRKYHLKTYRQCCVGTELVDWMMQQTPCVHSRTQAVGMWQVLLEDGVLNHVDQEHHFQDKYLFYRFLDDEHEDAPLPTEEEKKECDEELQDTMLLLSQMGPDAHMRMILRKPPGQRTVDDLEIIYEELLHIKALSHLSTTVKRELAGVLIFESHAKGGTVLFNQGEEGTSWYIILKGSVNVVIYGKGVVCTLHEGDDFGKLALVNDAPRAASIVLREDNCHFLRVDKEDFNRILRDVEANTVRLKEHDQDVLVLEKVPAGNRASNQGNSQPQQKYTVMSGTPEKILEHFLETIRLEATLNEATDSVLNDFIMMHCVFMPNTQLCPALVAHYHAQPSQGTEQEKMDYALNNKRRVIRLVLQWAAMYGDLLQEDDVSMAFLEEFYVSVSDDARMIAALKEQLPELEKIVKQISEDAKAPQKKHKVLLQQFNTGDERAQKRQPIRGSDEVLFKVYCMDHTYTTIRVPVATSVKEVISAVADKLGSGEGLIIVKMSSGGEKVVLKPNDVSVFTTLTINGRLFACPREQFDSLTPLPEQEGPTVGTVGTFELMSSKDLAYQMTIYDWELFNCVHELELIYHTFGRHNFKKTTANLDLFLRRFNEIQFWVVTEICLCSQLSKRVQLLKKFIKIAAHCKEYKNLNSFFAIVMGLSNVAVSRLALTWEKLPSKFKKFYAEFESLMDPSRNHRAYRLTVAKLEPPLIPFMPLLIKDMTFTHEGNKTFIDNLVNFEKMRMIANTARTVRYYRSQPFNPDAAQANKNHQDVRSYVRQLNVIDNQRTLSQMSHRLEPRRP
EPAC2 ag: agonists of human EPAC2 (RAPGEF4) | Q8WZA2 | EPAC2 activation, biochemical qHTS; response scale: 100% = 6.5 mM cAMP response | Potency, µM (doses to about 154 µM), without a hit: at the top dose activation, usual class: activators | hit rate 0.079% among 360,000; also: nearly all actives have a fitted effect of over 50% in size
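qHTS, titration series. 100 nM EPAC2 / 250 nM Rap1B-BODIPY-GDP / 50 uM GDP; RT; ex 480/em 540 nm, 5-min reads to 30 min. Norm. to 6.5 mM cAMP = activation.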
* = called active by the depositor; i = inactive; u = inconclusive; x = not tested or not shown. Calls follow the shape of the dose curve; as a rule, active = well fitted curve in the direction sought with a large enough effect; inconclusive = small, poorly fitted or top-dose-only effect, or another doubt; inactive = no such curve, though single readings can be large; an effect the other way counts as inactive or inconclusive. Potency is read from the fitted curve at half-maximal effect.

SMILES	EPAC1 agonist	USP1-UAF1 inh	EPAC1 antag	EPAC2 antag	EPAC2 ag
CCC(CN(C)C)Oc1cc(NCc2ccccc2)c2ncn(C(C)C)c2c1 (configuration not stated)	-6%	28µM*	u	15%	1%
COc1ccc(NC(=O)CCCSc2nc(-c3ccco3)cc(C(F)(F)F)n2)cc1	x	-4%	x	x	x
COc1ccc(C(NC(=O)c2cc(OC)ccc2OC)c2ccccc2)cc1 (configuration not stated)	12%	-11%	-24%	45µM*	11%
CCOC(=O)c1c(C)sc(-c2c(-c3ccc(OC)c(F)c3)[nH]c3c2c(=O)[nH]c(=O)n3C)c1O	x	22µM*	x	x	x
CC(C)NC(=O)/C(C#N)=C\c1ccc(N(C)C)o1	-3%	u	0%	-5%	1%
O=c1c(/C=N/Nc2ccccc2)c(Sc2nnnn2-c2ccccc2)nc2ccccn12	4%	3.2µM*	5%	49%	-65%
CCc1ccc2c(c1)NC(=O)C2(C)Cc1ccc(Cl)s1 (configuration not stated)	-5%	x	-15%	u	13%
COc1ccc(-c2cc3ccc(O)c(CN4CCC(C)CC4)c3oc2=O)cc1OC	x	4%	x	x	x
N#Cc1c(N2CCCC2)nc(N)c2c(N)nc(N3CCCC3)cc12	1%	0.32µM*	u	u	u
CC(C)(C)/C(O)=C/c1nc2ccccc2[nH]c1=O	3%	-12%	-4%	-2%	4%
O=C(COc1ccccc1[N+](=O)[O-])Nc1cccc(C(=O)Nc2ccccc2C(=O)O)c1	-5%	-25%	71µM*	-8%	2%
O=C1NC(=O)C2(N1)C(=O)c1cccc3cccc2c13 (configuration not stated)	112µM*	35µM*	40%	59%	u
COc1ccc(S(=O)(=O)NC(CCSC)C(=O)NC2CCCCC2)cc1 (configuration not stated)	-47%	-12%	50µM*	2%	0%
CN(C)c1ccc2nc3c(=O)[nH]c(=O)nc-3n(CC(O)C(O)C(O)CO)c2c1 (configuration not stated)	20%	28µM*	u	3%	9%
O=C(O)CN1C(=O)/C(=C\c2cc(Br)ccc2OCc2ccc([N+](=O)[O-])cc2)SC1=S	-7%	u	u	u	-9%
O=C(CSc1ncnc2[nH]ncc12)Nc1cccc(Oc2ccccc2)c1	89µM*	-22%	u	3%	32µM*
COc1ccc(-n2c(=O)c3ccccc3n(Cc3ccccc3C)c2=O)c(OC)c1	x	8%	x	x	x
Nc1ccc2nc3c(=O)n(CCc4ccccc4)c(=O)[nH]c3nc2c1	112µM*	16µM*	117%	14%	63µM*
O=C(c1ccccc1)c1cccc2ccccc12	14%	-12%	-14%	13µM*	11%
CCc1cccc(C)c1Nc1c(-c2ccc(SC)cc2)nc2sccn12	x	-13%	x	x	x
O=C(O)CN1C(=O)/C(=C\c2cc(Br)ccc2OCc2ccccc2Cl)SC1=S	5%	u	40µM*	-9%	10%
CCOC(=O)c1cc(S(=O)(=O)NCc2ccc(Cl)cc2)[nH]n1	x	-16%	x	x	x
CS(=O)(=O)c1ccc2c(c1)sc1nc(=O)c(/C=C3/C=CC(=O)C(O)=C3)c(N)n12	-5%	u	50µM*	0%	1%
COc1ccc(C=NNc2ccc(S(=O)(=O)Nc3ccccc3C(=O)O)cc2[N+](=O)[O-])c(OC)c1	3%	u	50µM*	-5%	1%
CN(C)c1ccc(/C=C(\C#N)c2nc(-c3ccc(Cl)c(Cl)c3)cs2)cc1	x	24%	x	x	x
SMILES	EPAC1 agonist	USP1-UAF1 inh	EPAC1 antag	EPAC2 antag	EPAC2 ag
O=C(CSc1nccn1Cc1ccco1)Nc1cc(C(F)(F)F)ccc1Cl	x	-14%	x	x	x
COc1cccc(CN2CC(O)=C(c3nc(-c4ccc(Cl)cc4)cs3)C2=N)c1	-14%	-12%	2%	10%	6.3µM*
Cc1cc(C)c(C(=O)c2cccs2)c(C)c1	3%	-11%	6%	28µM*	6%
Cc1ccc(-n2nc(C(=O)Nc3cccc(C#N)c3)c3c4ccccc4n(C)c3c2=O)cc1	x	-20%	x	x	x
Cc1[nH][nH]c(=O)c1C(c1c(C)[nH][nH]c1=O)c1cn(Cc2ccccc2Cl)c2ccccc12	11%	28µM*	u	-4%	-6%
NS(=O)(=O)c1ccc(NC(=O)Cc2c(F)cccc2Cl)cc1	1%	-3%	-18%	28µM*	-2%
CCCCCSc1nnc2c(n1)OC(c1ccc(C)s1)N(C(C)=O)c1ccccc1-2 (configuration not stated)	x	-4%	x	x	x
Clc1cccc(-c2ccc3nccn3c2)c1Cl	4%	x	-27%	u	9%
O=C1NN(c2ccc(F)c(Cl)c2)C(=O)/C1=C\c1cccc(OC(=O)c2cccs2)c1	-13%	u	35µM*	1%	5%
CCOC(=O)/C(C#N)=C/C=C1/C=CC=CN1C	-8%	-16%	-5%	3%	9%
CCc1noc(C)c1C(=O)Nc1nc2c(C)cc(C)cc2s1	89µM*	-10%	-25%	-14%	24%
N#C/C(=C\c1ccc(Sc2ccc(Cl)cc2)o1)c1nc2ccccc2[nH]1	8%	u	7%	36%	100µM*
Cn1c(/C(C#N)=C/c2ccc(C(F)(F)F)cc2)nc2ccccc21	x	-15%	x	x	x
CCC1=NN2C(=N)/C(=C\c3ccc(SCc4ccco4)o3)C(=O)N=C2S1	3%	-9%	u	-3%	-2%
Cc1ccc(-c2nn(-c3ccccc3)cc2C=C2SC(=S)N(CCS(=O)(=O)O)C2=O)cc1	-12%	x	7.9µM*	45µM*	1%
COC(=O)c1ccccc1NC(=O)c1ncoc1-c1ccco1	x	-1%	x	x	x
O=C1c2cccc3cccc(c23)C(=O)N1c1ccc(O)cc1	10%	-24%	-16%	-8%	7%
Cc1ccc(NC(=O)C(=O)NCCCN2CCOCC2)cc1C	x	-29%	x	x	x
Nc1ccc2c(c1)C(=O)c1ccccc1-2	16%	-7%	-26%	-18%	10%
O=C1Nc2c(Cl)cc(Cl)cc2C1=O	7%	28µM*	u	u	1%
CC1CCC2=NN(C(=O)c3ccco3)C(O)(C(F)(F)F)C2C1 (configuration not stated)	-4%	-1%	-10%	50µM*	-3%
COc1ccccc1NC(=O)c1sc2nc(C)c(C(=O)Nc3ccc(C)cc3C)c(-c3ccc(C)o3)c2c1N	x	32µM*	x	x	x

Screening results (PubChem)
